We go through seven molecules from PubChem BioAssay (NCATS).

Test [1] addresses Lysosomal acid glucosylceramidase (Homo sapiens) (UniProt P04062). The test can be described thus: Glucocerebrosidase-p2 (AID 348; in the data active means potency below about 10 µM; further: potency means the concentration at half of the fitted maximal effect). Conditions: purified GBA, blue fluorogenic substrate, 40 min. A digest of the protocol: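 Normal human glucocerebrosidase (0.2 nM) with blue fluorogenic substrate (80 uM final) in citrate/phosphate pH 5.9 with 10mM sodium taurocholate, 0.01% tween-20; 40 min RT, NaOH/glycine stop; fluorescence Ex 365/Em 440; AC50 from a titration from 0.6 nM upwards.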

The nature of test [2]: AP1 Signaling Pathway (AID 357; active means well fitted curve in either direction with a large enough effect, not every such curve was filed as active;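 further: ME-180 reporter cells stimulated with EGF at its EC50 level; on the % scale 0 is the no-effect control and ±100 the full control effect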). The following applies: ME-180 AP-1-bla reporter, EGF-induced, beta-lactamase ratio, 5 h; at 7.69 µM (top of the series) unless noted. A digest of the protocol: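 AP-1-bla ME-180 cells, Opti-MEM + 0.5% dialyzed FBS, plated overnight 37 °C. Cpd titration + EC50 EGF, 5 h 37 °C. CCF4 2.5 h RT; ex 405, em 460/530 ratio → %activity, AC50.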
In test [3] the target is Cytochrome P450 1A2 (Homo sapiens) (UniProt P05177). Kind of test: p450-cyp1a2 (AID 410; calls by dose curve; further: potency means the concentration at half of the fitted maximal effect). Conditions: recombinant CYP1A2, luciferin-ME demethylation, luminescence; series mostly up to 57 µM. Summed up: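 20nM CYP1A2, 100uM Luciferin-ME (=Km), 100mM KPO4; cpd 10 min RT; +NADPH regen, 60 min RT; stop/detect 20 min; luminescence. Normalized to furafylline 57 uM = full inhibition.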

Test [4] is described as follows: NFAT Signaling Pathway (AID 444; active means well fitted curve in either direction with a large enough effect, not every such curve was filed as active;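 further: carbachol stimulus at about its EC50 of 1 µM final; on the % scale 0 is the no-effect control and ±100 the full control effect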). Conditions: Jurkat NFAT-bla M1, carbachol, beta-lactamase ratio, 5 h; at 7.69 µM (top of the series) unless noted. A digest of the protocol:
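Read-out: CCF4 FRET ratio (460 nm/530 nm) after 1 h RT dye loading, used for %activity and AC50 from titration series. Cells: Jurkat NFAT-β-lactamase/M1 line, treated with compound plus 1 uM carbachol for 5 h, 37 °C.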

A short description of test [5]: Stat Signaling Pathway (AID 446; active means well fitted curve in either direction with a large enough effect, not every such curve was filed as active;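 further: ME-180 cervical cancer cells given 40 pM IL-6 alongside compound; SIE-controlled beta-lactamase reporter measured as 460/530 nm FRET emission ratio; on the % scale 0 is the no-effect control and ±100 the full control effect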). Conditions: ME-180 (cervical carcinoma) SIE beta-lactamase reporter, IL-6 stimulated, 5 h; at 7.69 µM (top of the series) unless noted. A digest of the protocol:
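FRET read-out (405 nm excitation, 460/530 nm emission) of a beta-lactamase reporter under a STAT-inducible element in ME-180 cervical carcinoma cells. Cells with compound receive 40 pM IL-6 for 5 h. Values are normalised to AC90 stimulation and AC90 JAK-inhibitor controls.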

Test [6] deals with Glucocorticoid receptor (Homo sapiens) (UniProt P04150). Kind of test: GR-GFP Redistribution (AID 450;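 active means compounds whose dose series gives a full or clear partial fitted curve of increased nuclear translocation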; further: potency means the concentration at half of the fitted maximal effect). Conditions: U2OS GR-GFP nuclear translocation, laser cytometry, 2 h.
The target is the same in test [7]. The test can be described thus: GR-EFC Redistribution (AID 451; calls by dose curve; further: potency means the concentration at half of the fitted maximal effect). The following applies: CHO-K1 GR-EFC translocation, beta-gal luminescence, 2 h. A digest of the protocol:
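Translocation of GR-ED fusion to nuclear EA restores b-gal, read by luminescence after 1 h room-temperature detection. Engineered CHO-K1 biosensor cells, 1,000/well, exposed 2 h at 37 C to titrations up to 46 uM final.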

Test [8] addresses Mitogen-activated protein kinase 10 (Mus musculus) (UniProt Q61831). The test can be described thus: JNK3 AlphaScreen Assay (AID 530; active means well fitted curve in either direction with a large enough effect, not every such curve was filed as active;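 further: kinase came from lysate of stimulated human HepG2 cells; signal reports phosphorylation of biotinylated GST-cJun 1-79 at Ser73 with 10 µM ATP; on the % scale 0 is the no-effect control and ±100 the full control effect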). The following applies: JNK3 lysate, c-Jun phosphorylation; series mostly up to 57.1 µM. Summed up:
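Kinase buffer: 20 mM Tris-HCl pH 7.6, 10 mM MgCl2, 1 mM DTT, 0.1 mM Na3VO4, 0.01% Tween-20; ATP 10 uM. Substrate biotin-GST-cJun(1-79), enzyme from activated HepG2 lysates. Detection by Ser73 phospho-antibody AlphaScreen.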
For orientation: In Alpha technology, singlet oxygen from a donor bead excites a nearby acceptor bead.

Test [9] concerns the target 3',5'-cyclic-AMP phosphodiesterase 4B (Homo sapiens) (UniProt Q07343). The test can be described thus: qHTS Assay for Inhibitors of PDE-IV (AID 607; active means well fitted activation curve with a large enough effect in the main read-out, with a control signal flat, not every such curve was filed as active; further: % of control where 0% means no effect). Conditions: HEK293 ACTOne CNG channel cells, membrane potential fluorescence; series mostly up to 22.9 µM. Summed up: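 Cell-based read-out of cAMP via a modified cyclic nucleotide-gated channel and membrane potential dye (535/590 nm) in HEK293 cells expressing PDE4 endogenously. Compounds tested up to 22.9 uM final; 100 uM RO 20-1724 reference.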
In general terms: Quantitative high-throughput screening tests each substance at several concentrations.

Test [10] has as its target Cytochrome P450 3A4 (Homo sapiens) (UniProt P08684). The test can be described thus: qHTS Assay for Inhibitors and Substrates of Cytochrome P450 3A4 (AID 884). Further: nearly all actives have a fitted effect of over 50% in size. Further: potency means the concentration at half of the fitted maximal effect. Conditions: recombinant CYP3A4, Luciferin-PPXE luminescence; series mostly up to 57.1 µM. Summed up:
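Luminescent readout of luciferin produced by CYP3A4 (20 nM) dealkylation of Luciferin-PPXE, 25 uM (its KM). NADPH-driven reaction ran 60 min at RT after 10 min compound preincubation; data scaled to 57 uM ketoconazole as 100% inhibition.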

Test [11] shares this target. Kind of test: qHTS Assay for Activators of Cytochrome P450 3A4 (AID 885). Further: nearly all actives have a fitted effect of over 65% in size. The following applies: recombinant CYP3A4, Luciferin-PPXE luminescence, 60 min; series mostly up to 57.1 µM. Summed up:
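Luminescent readout of luciferin formed from 25 uM Luciferin-PPXE (KM level) by 20 nM CYP3A4 in 200 mM KPO4, with 60 min NADPH-driven reaction at room temperature after 10 min compound exposure. Ketoconazole (57 uM) defined 100% inhibition.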

Test [12] has as its target Dual specificity protein kinase CLK4 (Homo sapiens) (UniProt Q9HAZ1). The test can be described thus: qHTS Assay for Inhibitors of CDC-like Kinase 4 (ADP-FP Assay) (AID 1795). Further: on the % scale 0 is the no-effect control and ±100 the full control effect; nearly all actives have a fitted effect of over 60% in size. The following applies: Transcreener ADP fluorescence polarization; series mostly up to 50 µM. Summed up: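 Recombinant human Clk4 (6.25 nM) phosphorylated RS repeat peptide (100 uM) with 1 uM ATP in Tris pH 7.5/MgCl2/EGTA/DTT/Triton buffer for one hour. ADP was quantified by Transcreener competitive fluorescence polarization against an ADP calibration curve.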

For test [13], the target named is Ubiquitin carboxyl-terminal hydrolase 1 (Homo sapiens) (UniProt O94782). Kind of test: Inhibitors of USP1/UAF1: Pilot qHTS (AID 504865).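 Further: rhodamine fluorescence freed from ubiquitin-rhodamine substrate followed over time; top concentration of the series differs between compounds; on the % scale 0 is the no-effect control and ±100 the full control effect; nearly all actives have a fitted effect of over 35% in size.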 The following applies: purified USP1/UAF1, Ub-rhodamine cleavage fluorescence; series mostly up to 54.9 µM. Summed up:
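USP1/UAF1 complex (1nM) preincubated with compound 15 min at room temperature, then Ub-Rho substrate (150nM final) added. Fluorescence read kinetically at 480/540 nm, 6 reads every 60 seconds. Buffer: 50mM HEPES pH 7.8, 0.5mM EDTA, 0.1 mg/ml BSA, 1mM TCEP, 0.01% Tween-20.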

Test [14] in a line: Primary qHTS for small molecule stabilizers of the endoplasmic reticulum resident proteome: Secreted ER Calcium Modulated Protein (SERCaMP) assay (AID 1508630). Further: on the % scale 0 is the no-effect control and ±100 the full control effect. The following applies: SH-SY5Y GLuc-SERCaMP (Gaussia luciferase released on ER calcium loss) secretion, thapsigargin, luminescence; series mostly up to 38.4 µM. Summed up: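 The SH-SY5Y reporter protocol was run at 3 concentrations up to 38.3 uM (primary) or 11 concentrations (follow-up): 16 h compound, 100 nM thapsigargin for 4 h, then extracellular luciferase luminescence.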

Test [15] addresses Dual specificity protein kinase CLK4 (Homo sapiens) (UniProt Q9HAZ1). The test can be described thus: qHTS Assay for Inhibitors of CDC-like Kinase 4 (ADP-Glo Assay) (AID 1771). Further: nearly all actives have a fitted effect of over 70% in size. Further: potency means the concentration at half of the fitted maximal effect. Conditions: recombinant CLK4, ADP-Glo luminescence; series mostly up to 80 µM. Summed up: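 25 nM Clk4, 100 uM RS peptide, 1 uM ATP (final); 2 mM MgCl2, 0.5 mM EGTA, 2.5 mM DTT, 0.01% Triton X-100; 1 hr RT. ADP-Glo readout: ATP depletion 45 min, conversion/luciferase 30 min, luminescence.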

Test [16] concerns the target Cytochrome P450 2C19 (Homo sapiens) (UniProt P33261). The test can be described thus: qHTS Assay for Inhibitors and Substrates of Cytochrome P450 2C19 (AID 899). Further: potency means the concentration at half of the fitted maximal effect; nearly all actives have a fitted effect of over 60% in size. Conditions: recombinant CYP2C19, luciferin-H EGE luminescence; series mostly up to 57.1 µM. Summed up: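 5nM enzyme + 10uM Luciferin-H EGE (=KM), 50mM KPO4; cpd pin-transferred, 10 min 37C; NADPH regen, 60 min 37C; stopped w/ luciferin detection reagent, 20 min; luminescence. Normalized to 57uM ketoconazole (AC100).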

SMILES strings stand for the structures. Unmarked numbers belong to inactive results. Records with an inconclusive call do not appear. Active and inactive are the calls of the source. Unless noted, the call rests on the fitted dose curve; in most records, active means well fitted curve in the direction sought with a large enough effect; inconclusive means small, poorly fitted or top-dose-only effect, or another doubt; inactive means no such curve, though single readings can be large; an effect the other way counts as inactive or inconclusive. Some results are limits rather than exact numbers.

Chain of Glucocorticoid receptor (Homo sapiens) (P04150 whole entry, looked up): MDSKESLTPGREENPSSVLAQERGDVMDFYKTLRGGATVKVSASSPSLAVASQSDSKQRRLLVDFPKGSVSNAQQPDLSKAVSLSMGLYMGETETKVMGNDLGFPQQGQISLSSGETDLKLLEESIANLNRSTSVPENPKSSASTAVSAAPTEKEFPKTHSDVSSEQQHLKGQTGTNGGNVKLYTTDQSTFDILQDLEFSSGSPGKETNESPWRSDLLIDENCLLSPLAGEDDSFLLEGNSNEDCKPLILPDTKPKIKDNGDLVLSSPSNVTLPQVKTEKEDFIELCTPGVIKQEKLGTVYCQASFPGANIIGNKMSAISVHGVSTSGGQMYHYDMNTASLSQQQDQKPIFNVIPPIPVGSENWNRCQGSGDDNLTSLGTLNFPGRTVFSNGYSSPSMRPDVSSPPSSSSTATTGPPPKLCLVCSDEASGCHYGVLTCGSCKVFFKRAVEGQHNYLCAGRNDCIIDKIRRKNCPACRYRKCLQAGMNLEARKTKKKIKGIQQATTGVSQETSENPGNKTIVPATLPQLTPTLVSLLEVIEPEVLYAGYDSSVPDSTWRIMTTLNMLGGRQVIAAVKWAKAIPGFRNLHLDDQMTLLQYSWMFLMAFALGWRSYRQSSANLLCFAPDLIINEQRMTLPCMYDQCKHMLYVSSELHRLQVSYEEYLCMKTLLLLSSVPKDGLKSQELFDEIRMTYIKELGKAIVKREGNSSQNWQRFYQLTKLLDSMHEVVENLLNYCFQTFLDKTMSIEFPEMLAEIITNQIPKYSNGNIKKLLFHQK
Chain of Lysosomal acid glucosylceramidase (Homo sapiens) (P04062 whole entry, looked up): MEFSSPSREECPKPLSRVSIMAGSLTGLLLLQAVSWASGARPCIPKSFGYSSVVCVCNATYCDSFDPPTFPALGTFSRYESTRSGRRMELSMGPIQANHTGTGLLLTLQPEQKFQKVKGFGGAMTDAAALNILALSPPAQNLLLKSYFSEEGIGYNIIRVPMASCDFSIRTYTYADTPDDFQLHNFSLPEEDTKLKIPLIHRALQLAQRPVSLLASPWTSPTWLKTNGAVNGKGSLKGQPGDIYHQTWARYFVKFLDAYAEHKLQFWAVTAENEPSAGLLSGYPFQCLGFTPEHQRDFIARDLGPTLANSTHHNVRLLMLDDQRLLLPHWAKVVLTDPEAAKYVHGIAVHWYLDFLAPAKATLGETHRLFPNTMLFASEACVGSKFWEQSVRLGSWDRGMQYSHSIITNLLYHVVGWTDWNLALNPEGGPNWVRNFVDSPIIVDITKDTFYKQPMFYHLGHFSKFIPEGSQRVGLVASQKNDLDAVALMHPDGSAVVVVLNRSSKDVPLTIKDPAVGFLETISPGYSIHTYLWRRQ
Chain of Cytochrome P450 1A2 (Homo sapiens) (P05177 whole entry, looked up): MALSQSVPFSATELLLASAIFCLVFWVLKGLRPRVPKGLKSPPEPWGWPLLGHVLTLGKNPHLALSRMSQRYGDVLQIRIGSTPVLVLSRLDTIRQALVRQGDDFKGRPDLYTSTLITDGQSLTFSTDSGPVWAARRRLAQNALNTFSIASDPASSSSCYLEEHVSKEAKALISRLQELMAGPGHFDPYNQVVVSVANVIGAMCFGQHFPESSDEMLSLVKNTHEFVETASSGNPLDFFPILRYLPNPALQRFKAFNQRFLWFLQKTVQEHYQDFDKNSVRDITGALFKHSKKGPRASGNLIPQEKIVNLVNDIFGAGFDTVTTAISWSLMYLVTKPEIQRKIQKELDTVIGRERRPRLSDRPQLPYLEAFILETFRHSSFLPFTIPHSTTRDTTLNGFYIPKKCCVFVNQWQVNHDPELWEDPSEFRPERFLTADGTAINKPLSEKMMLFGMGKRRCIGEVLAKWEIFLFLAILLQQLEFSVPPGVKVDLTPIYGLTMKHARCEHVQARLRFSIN
Chain of Dual specificity protein kinase CLK4 (Homo sapiens) (Q9HAZ1 whole entry, looked up): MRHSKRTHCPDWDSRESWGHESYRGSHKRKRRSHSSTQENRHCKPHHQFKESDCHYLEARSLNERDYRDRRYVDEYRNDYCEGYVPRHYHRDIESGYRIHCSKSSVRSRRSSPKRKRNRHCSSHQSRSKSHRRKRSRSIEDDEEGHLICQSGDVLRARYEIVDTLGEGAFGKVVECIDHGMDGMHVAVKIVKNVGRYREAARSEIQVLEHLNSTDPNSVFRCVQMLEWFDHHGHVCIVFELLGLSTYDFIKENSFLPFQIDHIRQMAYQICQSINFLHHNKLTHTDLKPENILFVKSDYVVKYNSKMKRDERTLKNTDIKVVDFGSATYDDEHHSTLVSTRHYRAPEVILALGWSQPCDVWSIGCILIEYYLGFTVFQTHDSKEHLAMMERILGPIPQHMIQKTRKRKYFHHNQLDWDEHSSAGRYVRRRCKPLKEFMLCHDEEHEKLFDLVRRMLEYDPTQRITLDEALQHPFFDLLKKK
Chain of Cytochrome P450 3A4 (Homo sapiens) (P08684 whole entry, looked up): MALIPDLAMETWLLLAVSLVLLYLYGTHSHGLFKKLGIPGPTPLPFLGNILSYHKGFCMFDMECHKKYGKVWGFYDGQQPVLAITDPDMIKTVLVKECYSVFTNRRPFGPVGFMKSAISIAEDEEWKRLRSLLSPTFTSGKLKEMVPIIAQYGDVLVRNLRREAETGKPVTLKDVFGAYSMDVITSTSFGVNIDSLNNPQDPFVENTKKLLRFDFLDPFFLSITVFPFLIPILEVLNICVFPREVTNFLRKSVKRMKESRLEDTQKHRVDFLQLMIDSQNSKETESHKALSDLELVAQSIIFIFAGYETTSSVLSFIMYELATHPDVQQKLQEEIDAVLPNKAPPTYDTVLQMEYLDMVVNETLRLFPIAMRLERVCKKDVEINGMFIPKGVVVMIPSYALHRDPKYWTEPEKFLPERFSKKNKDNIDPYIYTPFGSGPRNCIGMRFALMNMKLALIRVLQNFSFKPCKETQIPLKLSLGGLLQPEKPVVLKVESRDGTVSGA
Chain of Ubiquitin carboxyl-terminal hydrolase 1 (Homo sapiens) (O94782 whole entry, looked up): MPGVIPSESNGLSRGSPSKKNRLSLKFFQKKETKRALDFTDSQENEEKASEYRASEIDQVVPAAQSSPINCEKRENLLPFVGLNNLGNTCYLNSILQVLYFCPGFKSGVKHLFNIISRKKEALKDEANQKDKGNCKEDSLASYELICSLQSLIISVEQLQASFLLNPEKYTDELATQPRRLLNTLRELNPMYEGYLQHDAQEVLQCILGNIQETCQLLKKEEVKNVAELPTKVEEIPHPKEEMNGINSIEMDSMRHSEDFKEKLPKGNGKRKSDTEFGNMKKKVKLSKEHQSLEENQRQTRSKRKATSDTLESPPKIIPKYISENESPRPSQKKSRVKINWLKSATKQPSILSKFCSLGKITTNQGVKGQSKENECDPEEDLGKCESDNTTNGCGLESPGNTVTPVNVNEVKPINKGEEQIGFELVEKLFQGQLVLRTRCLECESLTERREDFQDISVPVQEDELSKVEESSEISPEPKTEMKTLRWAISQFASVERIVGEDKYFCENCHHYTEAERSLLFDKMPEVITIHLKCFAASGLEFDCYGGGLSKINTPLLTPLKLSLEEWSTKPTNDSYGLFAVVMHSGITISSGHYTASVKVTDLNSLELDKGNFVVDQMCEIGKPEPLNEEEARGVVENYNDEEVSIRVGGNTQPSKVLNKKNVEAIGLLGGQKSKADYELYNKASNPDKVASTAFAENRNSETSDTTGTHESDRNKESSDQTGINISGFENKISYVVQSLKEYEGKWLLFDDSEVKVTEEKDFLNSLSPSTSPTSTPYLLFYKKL
Chain of 3',5'-cyclic-AMP phosphodiesterase 4B (Homo sapiens) (Q07343 whole entry, looked up): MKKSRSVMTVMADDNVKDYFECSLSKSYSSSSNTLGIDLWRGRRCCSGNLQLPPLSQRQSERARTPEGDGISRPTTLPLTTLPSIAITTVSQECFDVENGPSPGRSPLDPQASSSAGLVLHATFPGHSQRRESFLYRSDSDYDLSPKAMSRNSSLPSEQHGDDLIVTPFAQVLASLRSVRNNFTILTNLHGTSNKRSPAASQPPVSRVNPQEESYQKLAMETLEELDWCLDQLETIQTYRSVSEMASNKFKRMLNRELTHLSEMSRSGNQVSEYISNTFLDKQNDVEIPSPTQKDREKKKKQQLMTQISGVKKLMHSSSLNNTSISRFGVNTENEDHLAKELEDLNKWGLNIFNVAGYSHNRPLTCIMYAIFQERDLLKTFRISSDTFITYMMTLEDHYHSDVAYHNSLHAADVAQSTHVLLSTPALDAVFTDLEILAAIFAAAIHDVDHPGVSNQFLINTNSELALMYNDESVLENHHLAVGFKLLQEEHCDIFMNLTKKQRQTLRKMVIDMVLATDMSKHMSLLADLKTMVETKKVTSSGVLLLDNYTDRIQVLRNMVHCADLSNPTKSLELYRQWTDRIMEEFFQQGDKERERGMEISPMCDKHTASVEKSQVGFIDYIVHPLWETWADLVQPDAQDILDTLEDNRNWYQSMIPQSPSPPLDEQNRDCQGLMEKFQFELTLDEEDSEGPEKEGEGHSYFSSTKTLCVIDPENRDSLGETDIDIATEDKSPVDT
Chain of Cytochrome P450 2C19 (Homo sapiens) (P33261 whole entry, looked up): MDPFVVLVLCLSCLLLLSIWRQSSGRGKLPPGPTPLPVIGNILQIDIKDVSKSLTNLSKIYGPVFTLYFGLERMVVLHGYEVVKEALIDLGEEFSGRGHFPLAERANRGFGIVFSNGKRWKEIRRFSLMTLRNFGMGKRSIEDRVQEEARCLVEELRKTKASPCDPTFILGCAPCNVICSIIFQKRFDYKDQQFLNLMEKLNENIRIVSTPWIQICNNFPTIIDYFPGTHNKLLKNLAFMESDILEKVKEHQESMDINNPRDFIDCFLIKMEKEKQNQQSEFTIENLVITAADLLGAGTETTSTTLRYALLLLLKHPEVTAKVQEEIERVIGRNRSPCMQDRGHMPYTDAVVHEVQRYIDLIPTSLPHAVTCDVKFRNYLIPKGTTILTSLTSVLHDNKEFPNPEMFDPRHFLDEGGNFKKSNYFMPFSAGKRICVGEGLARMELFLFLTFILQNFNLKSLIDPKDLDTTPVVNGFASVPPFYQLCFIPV

As for `CN(Cc1ccco1)c1ncncc1-c1cccnc1`, the Potency in [1] was > 11.4 µM; in test [3], 5.01 µM (active); in test [6], > 46 µM; in test [7] it was > 46 µM; in test [10] it was 2.51 µM (active). The activity change, negative = inhibition is 1.77% in test [2] and -11.4% in test [4]. For the same molecule, in [5], the activity, negative = inhibition was 17.1%. The Potency entry in test [8], in test [9], in test [11], in test [12] and in [13] was “inactive” throughout. Besides, in test [14], the result was inactive.

Consider `Cc1cnc(CNc2cc(-c3ccccc3Cl)ncn2)cn1`, for which the Potency was > 11.4 µM in test [1]; 15.8 µM (active) in test [3]; > 46 µM in test [6]; > 46 µM in test [7]; 20 µM (active) in test [15]. Besides, in test [2], the activity change, negative = inhibition was 2.27%. For the same molecule, the activity, negative = inhibition in test [5] was 2.17%. In addition, the Potency entry in test [8], in [9], in test [10] and in [13] was “inactive” throughout. The result in test [14] was inactive.

As to `CN(C)c1ncc2nc(-c3ccccc3)c(=O)n(Cc3cccs3)c2n1`, the Potency in test [1] is > 11.4 µM; in [6] it was > 9.22 µM; in test [7], > 46 µM. The Potency entry in test [11], in [15] and in test [13] was “inactive” in each case. For the same molecule, in [14], the result was inactive.

For the molecule `FC(F)(F)c1ccccc1-c1nc(NC2CC2)c2ccccc2n1`, the Potency is 6.53 µM (active) in test [1]; 0.398 µM (active) in test [3]; > 46 µM in test [6]; > 46 µM in [7]; 3.16 µM (active) in [10]; 14.1 µM (active) in test [15]. Also, the activity change, negative = inhibition is 3.67% in test [2] and 8.57% in test [4]. For the same molecule, in test [5], the activity, negative = inhibition is 8.2%. Further, the Potency entry in [8], in test [11] and in test [13] was “inactive” each time. Besides, the result in test [14] was inactive.

Turning to `Cc1cnc(CNc2ncncc2-c2ccc(N(C)C)cc2)cn1`, the Potency in test [1] was > 11.4 µM; in test [3], 3.16 µM (active); in [6], > 46 µM; in test [7], > 46 µM; in test [10], 2 µM (active). The values for the activity change, negative = inhibition in [2] and in [4] were 3.22% and -0.821%, respectively. In addition, the activity, negative = inhibition in test [5] was 13.6%. For the same molecule, the Potency result in test [8], in test [9], in [11], in test [12] and in test [13] was “inactive” each time. Also, the result in [14] was inactive.

Consider `Clc1ccccc1-c1nccc(NCCN2CCOCC2)n1`, for which the Potency in test [1] is > 11.4 µM; in test [3] it was 2 µM (active); in [6], > 46 µM; in test [7], > 46 µM; in test [16], 5.01 µM (active). Moreover, the activity change, negative = inhibition in test [2] was 4.13%; in test [4] it was 3.47%. For the same molecule, the activity, negative = inhibition in test [5] was 5.58%. The Potency result in test [8], in test [9], in [11], in test [12] and in test [13] was “inactive” in each case. Moreover, the outcome in [14] was inactive.

For the molecule `CN(C)c1ncc2nc(-c3cccs3)c(=O)n(-c3ccccc3)c2n1`, the Potency is > 11.4 µM in test [1], 31.6 µM (active) in [3], > 9.22 µM in test [6] and > 46 µM in [7]. In addition, the activity change, negative = inhibition was -9.21% in [2] and 6.03% in [4]. Moreover, the activity, negative = inhibition in [5] is 21.3%. For the same molecule, the Potency entry in test [8], in [12] and in [13] was “inactive” in each case. For the same molecule, the outcome in [14] was inactive.
